AC50 and outcome data for 20 compounds are collected here from PubChem BioAssay (EPA / NIEHS).

Active and inactive are the calls of the source. Rule for the calls: active = hit-call score of the fitted dose curve at least 0.9, where 1 is the maximum; inactive = score below 0.9.

The test can be described thus: CEETOX_H295R_OHPROG: CeeTox H295R High-throughput Steroidogenesis Assay for OH-Progesterone (OHPROG) (AID 2283435). The following applies: actives raise or lower the signal. On the procedure:
CEETOX_H295R is a cell-based, multiplexed-readout assay that uses H295R, a human adrenal gland cell line, with measurements taken at 48 hours after chemical dosing in a 96-well plate.CEETOX_H295R_OHPROG is one of 23 assay component(s) measured or calculated from the CEETOX_H295R assay. It is designed to make measurements of hormone induction, a form of inducible reporter, as detected with absorbance signals by HPLC-MS-MS technology.Data from the assay component CEETOX_H295R_OHPROG was analyzed into 1 assay endpoint. This assay endpoint, CEETOX_H295R_OHPROG, was analyzed with bidirectional fitting relative to DMSO as the negative control and baseline of activity. Using a type of inducible reporter, gain or loss-of-signal activity using HPLC-MS-MS was used to understand synthesis of 17alpha-hydroxyprogesterone in H295R cell line at 48hr of chemical exposure. To generalize the intended target to other relatable targets, this assay endpoint is annotated to the steroid hormone intended target family, where the subfamily is progestagens.
Cell culture and media preparation procedures were conducted in accordance with OECD Test No. 456 guidelines, with minor modifications. H295R cells (ATCC CRL-2128) were expanded for 5 passages and frozen in batches in liquid nitrogen. Prior to the steroidogenesis assay, H295R cells were thawed and passed at least 4 times. The maximum passage was 10. Cells were maintained in a 1:1 mixture of DMEM/F12 supplemented with 5ml/L ITS+ Premix (BD Bioscience) and 12.5 ml/L Nu-Serum (BD Bioscience). After seeding cells into 96-well plates at 50-60% confluency, cells were allowed to adhere overnight. Prior to chemical testing, culture medium was replaced with 175 uL medium containing 10 uM forskolin to stimulate steroidogenesis for 48 hours. Following prestimulation, forskolin medium was replaced with medium containing test chemical solubilized in DMSO (ensuring a final concentration of 0.1% DMSO). Test chemicals were incubated for 48 hours, then the medium was removed and split into 2 vials containing approximately 75uL each, and stored at -80 C prior to hormone analysis. For steroid quantification, media samples were shipped to OpAns, LLC (Durham, NC) on dry ice, and samples were thawed to room temperature prior to liquid-liquid extraction. Steroid hormones were extracted from media samples using methyl tertbutyl ether (MTBE). An extra derivatization with dansyl chloride was included for estrogen (estrone and estradiol) detection only. Steroid hormones were separated by HPLC, eluted using a reverse phase C18 gradient with electrospray positive ionization, followed by quantification by tandem mass spectrometry (MS/MS). Data were acquired on a MassHunter Workstation Acquisition version B03.01 (Agilent Technologies, Inc.) and processed using MassHunter Quantitative Analysis for QQQ. Accuracy was determined for each hormone analyte from 3 standards to determine upper and lower limits of quantification (ULOQ and LLOQ, respectively) using a 7-point standard curve. Precision and accuracy of the extraction and quantification methods were calculated as the percent relative standard deviation (%RSD) of the spiked standards and percent spiked standard recovered, respectively. […] Test medium was removed following chemical exposure, and cell viability was evaluated in the same wells by MTT. MTT procedures were as follows: after removal of test medium, 500 uL of 0.5 mg/ml of 3-[4,5-dimethylthiazol-2-y]2,5-diphenyltetrazoliumbromide solution was added to the cells. Following a 4-hour incubation at 37 C and 5% CO2 to allow formazan-crystal formation, the MTT solution was removed and blue formazan salt crystals were solubilized using 500uL anhydrous isopropanol with shaking for 20 minutes. Absorbance was read at 570 and 650nm using a Packard Fusion microplate reader. Background correction of absorbance units was used to determine percent change relative to controls. […]
For the compound `O=c1[nH]cccc1O`, the AC50 (usually the concentration at which the activity in the assay is half-maximal) is 8.78 µM (active). As for `OCCC(O)CO` (stereo not given), the result was inactive. For the compound `O=C(c1ccccc1)c1ccc(Cl)cc1`, the AC50 was 37.9 µM (active). Take `CN1CN(C)CN(C)C1`: the outcome was inactive. On the same count and under the same terms, the same measure for `O=C1c2ccccc2C(=O)c2c(Cl)cccc21`: “inactive”.

As for `N#Cc1ccccc1O`, the AC50 was 30.1 µM (active).

As for `CCN(CC)c1ccc(C=O)cc1`, the compound was called inactive.

As for `CCn1c2ccccc2c2ccccc21`, the AC50 was 50 µM (active). The same measure, in the same setting: as for `CCCCC(CC)COC(=O)c1ccc(N(C)C)cc1` (stereo not given), the figure is 6.74 µM (active). For the compound `CCCCCCCCCc1ccc(OCCO)cc1`, the call was inactive. For the compound `C[C@]12CC[C@H]3C(=CCc4cc(O)ccc43)[C@@H]1CCC2=O`, the half-maximal activity concentration (AC50) is 2.87 µM (active). In the case of `CC1CCCCC1`, the outcome was inactive. The same measure, in the same setting: as for `CCN(CC)c1ccc(N=Nc2ccccc2)cc1`, the entry is “inactive”; as for `O=C1C=CC(=O)N1c1ccccc1`, “inactive”.

Consider `Cc1cccc(C)n1`, for which the compound was called inactive. On the same count and under the same terms, the same measure for `CSc1ccc(O)cc1C`: “inactive”.

As to `Cc1cc(O)c(C(C)(C)C)cc1C(C)(C)C`, the call was inactive.

Turning to `CCOCOCC`, the result was inactive. As for `CCCCCCCCCCCCC[N+](C)(C)Cc1ccccc1`, the AC50 was 0.509 µM (active). For `Nc1cccnc1N`, the compound was classed as inactive.
